# From ChEMBL document CHEMBL3988442, “University of Dundee, Small-Polar-MMV Screening Library” (2021)
# The whole screen tested about 48,000 compounds, of which about 13,000 (27%) showed an effect of 50% or more. The list shows a part of the results.
# Test system: Wolbachia pipientis
# Assay: Anti-Wolbachia Cell-Based Screen
# Assay type: functional
# Design: scale not given: in the data most compounds retested in dose-response had high values
# Details: 5 µM
row,Compound,Percent Effect
1,O=C(Cc1ccc2c(c1)CCC2)NC1CCN(Cc2ccccc2)CC1,7.244%
2,CN1CCCC1CNC(=O)CCCOCc1ccccc1 (stereo not drawn),-8.407%
3,O=C(CO)N1CCC2(CC1)CC(=O)N(Cc1cc(F)cc(F)c1)C2,130.8%
4,Cl.Cn1cc(C(=O)NCc2cncc3c2CCN(S(C)(=O)=O)C3)cn1,98.76%
5,Cc1c(C(=O)N2CCCN(S(C)(=O)=O)CC2)cnn1C,116.6%
6,O=C1CN(CC2CC2)Cc2nc(NCc3ccccc3)sc21,59.83%
7,OCCn1cc(CN2CCN(CCOc3ccccc3)CC2)cn1,-4.681%
8,O=S1(=O)CCC(N(Cc2nc(-c3ccccn3)no2)Cc2cccs2)C1 (stereo not drawn),124.4%
9,COc1ccccc1[C@@H]1CN(CC(=O)N2CCCCC2)C[C@H]1C(=O)O,-14.69%
10,O=C(CCO)N1C[C@H]2CC[C@@H]1CN(C1Cc3ccccc3C1)C2,7.309%
11,COc1ccc(NCc2c[nH]nc2-c2cccnc2)cc1,-7.559%
12,CCC(C)c1csc(NC(=O)c2sc(-c3nnc[nH]3)nc2C)n1 (stereo not drawn),-26.52%
13,N#Cc1cc(S(N)(=O)=O)ccc1NC1CCc2c(F)cccc21 (stereo not drawn),-10.31%
14,O=c1cc(N2CCc3ccccc3C2)cnn1CCC1CCOC1 (stereo not drawn),5.025%
15,Cc1cc(C)c(CNC(=O)N2CCCC2c2cc(C)on2)c(=O)[nH]1 (stereo not drawn),104.6%
16,O=C(c1ccccn1)N1CCC(c2nccn2Cc2ccncc2)CC1,7.014%
17,CCN1C(=O)C2(CCCCC2)NC1c1cc(C#N)n(C)c1C (stereo not drawn),8.458%
18,O=C(NCc1nc2ccccc2[nH]1)c1cc2n(n1)CCCO2,4.478%
19,CC(C)Cn1cnnc1C1CCCN1C(=O)OC(C)(C)C (stereo not drawn),4.117%
20,CCn1cc(CN2CCCC2c2nc(C(C)C)no2)cc1C#N (stereo not drawn),-5.015%
21,Cc1ccncc1C(=O)N1CC[C@@]2(O)CCN(C3CCCCC3)C[C@H]2C1,-0.1912%
22,CCOC(=O)[C@]12CCCN(Cc3ccco3)C[C@H]1CN(CCN(C)C)C2.O=C(O)C(F)(F)F.O=C(O)C(F)(F)F.O=C(O)C(F)(F)F,13.18%
23,Cc1ncc2c(n1)CCN(Cc1nc3ccccc3o1)C2,7.952%
24,CC(C)Oc1cccc(C(O)CNC(=O)NCc2cccs2)c1 (stereo not drawn),-2.917%
25,CS(=O)(=O)c1ccc(-c2ccccc2C(=O)O)cc1,122%
26,Cc1ccn(CCC(=O)NCc2ccc(C)o2)n1,96.24%

row,Compound,Percent Effect
1,Cc1cccc(NC(=O)NCC2(N3CCOCC3)CCSC2)c1 (stereo not drawn),9.501%
2,COc1cc(C(C)=O)ccc1SCC(=O)Nc1cc(C)n[nH]1,8.192%
3,COCCc1noc(Cn2c(=O)[nH]c3ccccc32)n1,95.59%
4,COc1ccc(-c2noc([C@@H](C)NC(=O)CC(C)C)c2C(=O)O)cc1,0.3938%
5,CC(C)(C)CNC[C@H]1Cn2ccnc2CO1,-18.46%
6,COc1ncccc1NC(=O)C1CCN(S(C)(=O)=O)CC1,9.079%
7,CCn1nccc1CNc1[nH]cnc2nc(C)nc1-2,100.2%
8,Cc1oc(NC(=O)C(C)N2CCN(C(=O)C3CC3)CC2)c(C#N)c1C (stereo not drawn),9.3%
9,CC(C)(C)C(=O)N1CCC(n2cc(C3(O)CCCC3)nn2)CC1,-19.86%
10,Cc1noc(CN(C)C(=O)c2n[nH]c(N)c2-c2ccccc2)n1,101.7%
11,NC(=O)c1cccc(CC2CCN(C(=O)CCc3cccc(F)c3)C2)c1 (stereo not drawn),-3.46%
12,CN(Cc1cccc(O)c1)CC1CCCN(CCc2ccc(Cl)cc2)C1 (stereo not drawn),2.569%
13,Cc1cc(NC(=O)Cn2nc(C)c(C#N)c2N)ccc1Br,-7.247%
14,CSc1ccc(OC(C)C(=O)Nc2cc[nH]n2)cc1 (stereo not drawn),1.482%
15,O=C(NCCc1ccccn1)C1=NN(c2ccccc2)C(=O)CN1,14.32%
16,O=C(C1CCCN(C2CCOCC2)C1)N1Cc2ccccc2C1 (stereo not drawn),98.98%
17,Cn1cc2ncn(CCCOc3cccnc3)c(=O)c2n1,-2.569%
18,Cc1nn(C)c(N2CCOCC2)c1CNC(C)c1ccco1 (stereo not drawn),-14.65%
19,CC(C)(C)c1nc(CN2CCCC2c2nnc3ccccn23)no1 (stereo not drawn),104.6%
20,CC(O)CC(C)(C)CNC(=O)NCc1cccc(-n2cncn2)c1 (stereo not drawn),-1.907%
21,COc1ccc(C)cc1CC(=O)Nc1cc(C)n[nH]1,4.97%
22,CC1CCCN(S(=O)(=O)N2CCOC3(CCCC3)C2)C1 (stereo not drawn),2.449%
23,Cc1nccc(C2CCCN(S(=O)(=O)N3CCOCC3)C2)n1 (stereo not drawn),96.21%
24,Cc1cc(CN(C)C(=O)NC(C)Cc2ccco2)no1 (stereo not drawn),4.671%
25,OCCNc1nccc(-c2cn3nccc3nc2C2CCCCC2)n1,109.1%
26,c1coc(CN2CCn3c(CN4CCOCC4)nnc3C2)c1,0.1546%

row,Compound,Percent Effect
1,Cc1cc(C(=O)N2CCc3c(ncn3CCc3ccccc3)C2)on1,8.742%
2,FC(F)(F)C1CN(Cc2cccc(-c3ccccn3)c2)CCO1 (stereo not drawn),75.31%
3,Cc1ccc(CN2CC[C@H]3C[C@H](C(=O)N4CCCO4)O[C@@H]3C2)o1.O=C(O)C(F)(F)F,-11.63%
4,CN(C)c1ncccc1CNS(=O)(=O)c1ccccc1Cl,109.5%
5,CN(C)c1ccc(NC(=O)N2CCCCCC2c2ccncc2)cn1 (stereo not drawn),0.3778%
6,CCc1cnc(N2CC[C@H]3[C@H]2CC(=O)N3c2cccnc2)nc1.O=C(O)C(F)(F)F.O=C(O)C(F)(F)F,-6.023%
7,CC(C)NC(=O)N1CCCCCC1C1CCN(c2ncccn2)CC1 (stereo not drawn),-15.72%
8,O=C(NC1CC1)C1CCCN1c1ncnc2ccsc12 (stereo not drawn),-11.59%
9,CC(C)Cc1noc(CN2CCOCC2C)n1 (stereo not drawn),87.61%
10,CCc1noc(CNc2cc3c(cc2Cl)OCCO3)n1,29.93%
11,O=C1CC(N(C(=O)c2ccc3c(c2)CCC3)C2CC2)C(=O)N1 (stereo not drawn),-12.36%
12,CN(C)C(=O)N1CCc2c(COCC3CC3)cncc2C1,-21.89%
13,CC(c1ccco1)N(C(=O)c1cccc(C#N)c1)C1CC1 (stereo not drawn),-7.767%
14,CNC(=O)NCC(CO)Cc1cccc(OC(F)(F)F)c1 (stereo not drawn),137.5%
15,CC(C)Cc1nc(OCC(=O)O)c(C#N)c2c1CCC2,-8.981%
16,Cc1noc([C@]23COC[C@H]2CN(S(C)(=O)=O)C3)n1,1.796%
17,CN(C)C(=O)c1cccc(Nc2cnn(C)c2)c1,-3.903%
18,CN(CCc1cnn(C)c1)C(=O)C(c1ccccc1F)N(C)C (stereo not drawn),-8.573%
19,CSc1ccsc1C(=O)NS(=O)(=O)c1cnn(C)c1,-33.43%
20,CN(C)CCN1CCCC12CCN(Cc1nccn1C)CC2.O=C(O)C(F)(F)F.O=C(O)C(F)(F)F.O=C(O)C(F)(F)F,106.1%
21,Cc1noc(C2CCC3(CCN(C(=O)C4CCOCC4)CC3)O2)n1 (stereo not drawn),108.6%
22,COCCN(CC(C)C)c1cc(C)ncn1,0.855%
23,Cn1nc(C(=O)N2CCCCC2c2nc3cc(F)ccc3[nH]2)ccc1=O (stereo not drawn),6.226%
24,COc1cccc(C(O)CN2CCN(C(=O)CCC(C)C)CC2)c1 (stereo not drawn),-9.64%
25,Cc1c(C(=O)N2CC(C)(C)C2(C)C)nnn1-c1cccc2cnccc12,-4.075%
26,c1nc2c(c(NC3COC4(CCCC4)C3)n1)CCNCC2 (stereo not drawn),100.1%

row,Compound,Percent Effect
1,Cc1nc(C(C)C)sc1C(=O)N(C)CCCc1cnn(C)c1,-1.065%
2,CN(C)c1ncc(I)c(C2CCCN2C)n1.Cl (stereo not drawn),88.04%
3,O=C(C1CCCN1c1ncnc2ccsc12)N1CCSCC1 (stereo not drawn),-9.281%
4,O=C1CCC(c2ccccc2)(c2ccccc2)CN1CCO,-6.27%
5,CCN1CCN(C[C@@H]2CN(c3ncccc3F)C[C@@H]2CO)CC1,10.53%
6,CCCNC(=O)CC1OCCc2ccsc21 (stereo not drawn),-18.02%
7,COc1cccc(-c2cc(CN)ccc2F)c1F,-9.579%
8,Cc1cnn(CC2CN(c3ncnc4ccsc34)CCO2)c1 (stereo not drawn),-19.26%
9,COC(=O)c1cc(NCC(=O)NC(N)=O)cc(C(F)(F)F)c1,4.503%
10,Cc1ccccc1CN(C)C(=O)CN1CCCC(Cn2cncn2)C1 (stereo not drawn),113.1%
11,Cc1ccc(CN(Cc2ccccn2)C2CC(C)(C)NC(C)(C)C2)s1.O=C(O)CC(O)(CC(=O)O)C(=O)O,-1.083%
12,CCOC(=O)N1CCC(N2Cc3ncccc3C2=O)CC1,-7.226%
13,Cc1cccc(C2CCCN(C(=O)c3ccncc3)C2)n1 (stereo not drawn),137.8%
14,O=C(c1ccsc1)N1CCCC(c2cc(C(F)(F)F)[nH]n2)C1 (stereo not drawn),0.1242%
15,COc1ccc(-n2c(CO)nc3ccccc32)cc1CO,-2.808%
16,CCCc1nc(CN(C)CCOc2ccccc2)cs1,-8.28%
17,O=C(c1ccoc1)N1CCC2(CC1)COC(COCc1ccccn1)C2 (stereo not drawn),4.399%
18,CS(=O)(=O)Cc1nc(CNc2ccc(F)c(F)c2)cs1,12.98%
19,COc1cc2c(cc1OC)CN(C(C(=O)O)c1c(C)nn(C)c1C)CC2 (stereo not drawn),14.43%
20,O=C(CN1CCC(c2ccnn2CCO)CC1)NCc1cccs1,-0.7289%
21,CC(C)OCCCNC(=O)CS(=O)(=O)Cc1ccc(Cl)cc1,111.2%
22,CCCc1n[nH]c(C2CN(CCn3cccn3)CCO2)n1 (stereo not drawn),-0.7272%
23,CCc1nc(CNc2cc(C)nc(-c3cccnc3)n2)cs1,88.21%
24,Cc1noc([C@@H](C)NCc2cccc(Cl)c2)c1C(=O)O.Cl,-9.594%
25,COc1ccc(S(=O)(=O)N2CCC(OCc3ccccn3)C2)cc1Br (stereo not drawn),4.781%
